Results filed as inconclusive are left out. Entries that show only a call come without a potency. Activity calls are given as the source filed them. The call rests on the fitted dose curve; in most records, active means well fitted inhibition curve with a large enough effect; inconclusive means small, poorly fitted or top-dose-only effect; inactive means no such curve, though single readings can be large or run the other way.

Data on 7 compounds can be found in PubChem BioAssay (NCATS).

The experiment deals with Retinaldehyde dehydrogenase 3 (Homo sapiens) (UniProt P47895). In words: qHTS for Inhibitors of the Aldehyde Dehydrogenase Family (ALDH1A3) Primary screen (AID 2061315). Particulars: ALDH inhibition qHTS; series mostly up to 56 µM. In general terms: qHTS replaces the single test concentration by a dilution series.
Regarding `Cc1ccc(C#Cc2cc(-c3nn(-c4nc(C(=O)O)cs4)c(CC4CC4)c3Cc3ccc(S(N)(=O)=O)c(F)c3)ccc2F)o1`, the Potency entry was “inactive”.
Then `Cc1cc(C=CC#N)cc(C)c1Nc1nc(Nc2ccc3scnc3c2)c2[nH]cnc2n1`, with “inactive”; and `O=C(OCC#CCNc1nnc(-c2cccc3ccccc23)o1)c1cccs1`, with “inactive”.
As to `CN1CCN(c2cccc(Nc3nn4c(=O)c5ccc(C(F)(F)F)cc5nc4s3)c2)CC1`, the Potency entry was “inactive”.
`O=C(Cc1ccc(Cl)c(Cl)c1)Nc1ccc(S(=O)(=O)Nc2cccc(O)c2)cc1`: the Potency result is “inactive”.
To `Cc1cc(C)nc(NC(=S)N2CCN(c3ccc4c(c3)OCO4)CC2)c1` belongs “inactive”; to `CC(C)Oc1ccc(-c2csc(N3CCC(C(N)=O)CC3)n2)cc1`, “inactive”.
